Results on 13 compounds are retold here after PubChem BioAssay (NCI).

Compounds without any hit were thinned out: in the full panel of roughly 83,000, 20% have a hit.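 Activity criterion: percent growth below 10, measured after cells in 96-well plates were exposed to a single compound concentration for 48 hours.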 A number with no mark means an inactive call. Active and inactive are the calls of the source.

Some test systems named below: DU-145 prostate; K-562 leukemia; MALME-3M melanoma; MDA-MB-231 breast; RXF 393 renal; SF-268 CNS; SF-295 CNS; SF-539 CNS; UACC-257 melanoma; M14 melanoma.
Assay in all cases: NCI-60 one-dose screen, 48 h (100 = growth as untreated, 0 = no growth, -100 = all killed)
Holding throughout (conditions): 10 µM unless noted

Turning to `O=C(CCl)Oc1ccc(-c2ccccc2)c(Br)c1`, the growth with DU-145 prostate was 104%; in the assay on K-562 leukemia, 103%; in the assay with MALME-3M melanoma, 107%; in the assay on MDA-MB-231 breast, 109%; in the assay with RXF 393 renal, 106%; in the assay with SF-268 CNS, 104%. The growth with SF-295 CNS was 107%; in the assay with SF-539 CNS it was 99.4%; in the assay on UACC-257 melanoma, 106%; in the assay on M14 melanoma it was 103%.
With `COc1ccc(/C=C2\Oc3cc(OCCCCN4CCCC4)ccc3C2=O)cc1`, the growth in the assay on DU-145 prostate was 95%; in the assay with K-562 leukemia, -40.3% (active); in the assay with MALME-3M melanoma, 110%; in the assay with MDA-MB-231 breast, 91.3%; in the assay on RXF 393 renal, 74.5%; in the assay with SF-268 CNS, 87.9%. The growth in the assay with SF-295 CNS was 83.5%; in the assay with SF-539 CNS, 42.4%; in the assay on UACC-257 melanoma it was 96.9%; in the assay on M14 melanoma it was 86.2%.
Take `O=S(=O)(Nc1ccc(Br)c(Cl)c1)c1ccc(-c2cnc(C3CC3)o2)cc1`: the growth was 9.63% (active) with DU-145 prostate; 10.2% with K-562 leukemia; 30.9% in the assay with MALME-3M melanoma; 33.6% with MDA-MB-231 breast; -10.6% (active) in the assay on RXF 393 renal; 50.3% in the assay on SF-268 CNS. The growth in the assay with SF-295 CNS was 5.84% (active); with SF-539 CNS, -19.8% (active); in the assay on UACC-257 melanoma, 55.5%; in the assay on M14 melanoma, 5.11% (active).
As for `CC1=C/C(=C(\c2ccc(N(C)C)cc2)c2ccc([N+](C)(C)C)cc2)C=CC1=[N+](C)C`, the growth is 51.5% in the assay with DU-145 prostate; 37.5% in the assay on K-562 leukemia; 120% with MALME-3M melanoma; 93.9% with MDA-MB-231 breast; 76.6% with RXF 393 renal; 92% in the assay on SF-268 CNS. Further, the growth in the assay on SF-295 CNS was 48.4%; with SF-539 CNS, 78.6%; in the assay with UACC-257 melanoma, 99.8%; in the assay with M14 melanoma it was 77.5%.
Consider `CN1CCN(CCCOc2cccc3nc(Nc4cc(Cl)cc(Cl)c4)ccc23)CC1`, for which the growth in the assay on DU-145 prostate was -23.8% (active); in the assay with K-562 leukemia it was -54.7% (active); in the assay with MALME-3M melanoma, -53.5% (active); in the assay with MDA-MB-231 breast it was -44.6% (active); in the assay on RXF 393 renal it was 38.8%; in the assay on SF-268 CNS, 16%. The growth with SF-295 CNS is 40.2%; in the assay with SF-539 CNS, 7.62% (active); in the assay on UACC-257 melanoma, -44.6% (active); in the assay with M14 melanoma, -55.7% (active).
Take `Nc1ccn(-c2ccc(Br)cc2)c(=O)n1`: the growth was 101% in the assay with DU-145 prostate; 76.2% with K-562 leukemia; 124% in the assay on MALME-3M melanoma; 104% in the assay with MDA-MB-231 breast; 137% with RXF 393 renal; 109% with SF-268 CNS. The growth was 79.3% in the assay with SF-295 CNS, 94.1% in the assay with SF-539 CNS, 127% in the assay on UACC-257 melanoma and 104% with M14 melanoma.
For `O=Nc1c(O)c(Cl)cc2ccccc12`, the growth in the assay on DU-145 prostate was 101%; with K-562 leukemia it was 54.3%; with MALME-3M melanoma, 90.8%; in the assay on MDA-MB-231 breast it was 74.3%; in the assay on RXF 393 renal, 67.4%; in the assay on SF-268 CNS it was 82.5%. For the same compound, the growth with SF-295 CNS is 111%; with SF-539 CNS it was 89.2%; with UACC-257 melanoma, 75.8%; in the assay with M14 melanoma, 85.7%.
`COC[C@H](C)n1c(C2CCOCC2)nc2cnc3cc(-c4c(C)noc4C)c(OC)cc3c21`: the growth with DU-145 prostate is 77.5%; with K-562 leukemia, 39.1%; in the assay on MALME-3M melanoma it was 75.7%; in the assay with MDA-MB-231 breast it was 55.4%; in the assay on RXF 393 renal, 67%; in the assay with SF-268 CNS, 76.7%. Also, the growth in the assay on SF-295 CNS is 53.7%; with SF-539 CNS it was 40.7%; in the assay on UACC-257 melanoma it was 38.3%; with M14 melanoma, 42.5%.
As to `CN1CCN(Cc2ccc(NC(=O)c3cncc(C#Cc4cncn5ccnc45)c3)cc2C(F)(F)F)CC1`, the growth in the assay with DU-145 prostate is 86.2%; with K-562 leukemia, 4.35% (active); in the assay on MALME-3M melanoma it was 2.25% (active); with MDA-MB-231 breast it was 54.5%; with RXF 393 renal, 90.4%; in the assay on SF-268 CNS, 92.4%. For the same compound, the growth in the assay on SF-295 CNS is 91.7%; with SF-539 CNS, 52.4%; in the assay with UACC-257 melanoma it was 58.4%; in the assay with M14 melanoma it was 7.22% (active).
Turning to `CCN1CCC2(CC1)NC(=O)c1c(c3ccc(Cl)c(Cl)c3n1C)C2C#N` (stereo not given), the growth in the assay on DU-145 prostate was 72.7%; in the assay on K-562 leukemia, 23.3%; in the assay on MALME-3M melanoma, -6.1% (active); in the assay on MDA-MB-231 breast, 60.5%; with RXF 393 renal, 76.6%; with SF-268 CNS it was 51.4%. Besides, the growth with SF-295 CNS is 70.8%; in the assay with SF-539 CNS it was 52%; in the assay with UACC-257 melanoma it was -5.12% (active); with M14 melanoma it was -38.5% (active).
Turning to `COc1ccc(-c2nn(-c3ccc(Cl)cc3)cc2-c2nc3ccccc3[nH]2)cc1`, the growth is 120% in the assay with DU-145 prostate; 89% in the assay on K-562 leukemia; 98.5% in the assay on MALME-3M melanoma; 73% in the assay on MDA-MB-231 breast; 94.7% with RXF 393 renal; 94.7% in the assay with SF-268 CNS. In addition, the growth in the assay with SF-295 CNS is 98.1%; in the assay with SF-539 CNS, 106%; in the assay on UACC-257 melanoma, 101%; in the assay on M14 melanoma, 90%.
For `C=C1c2nc3ccccc3n2C=C(c2ccc(Cl)cc2)N1Cc1ccc(OC)cc1`, the growth in the assay on DU-145 prostate was 103%; in the assay with K-562 leukemia, 59.2%; in the assay with MALME-3M melanoma, 99.3%; with MDA-MB-231 breast, 90.1%; in the assay on RXF 393 renal it was 77.5%; with SF-268 CNS, 96.1%. The growth in the assay on SF-295 CNS was 94.9%; in the assay on SF-539 CNS, 105%; in the assay with UACC-257 melanoma it was 90%; with M14 melanoma it was 81.1%.
In the case of `CCOC(=O)n1cc(-c2nonc2-c2cn(C)c3ncccc23)c2ccccc21`, the growth with DU-145 prostate is 97.1%; in the assay on K-562 leukemia, 40.6%; with MALME-3M melanoma, 84.4%; in the assay with MDA-MB-231 breast, 63.8%; with RXF 393 renal, 81.7%; in the assay with SF-268 CNS, 82.2%. The growth with SF-295 CNS is 82.8%; in the assay with SF-539 CNS, 92.3%; in the assay on UACC-257 melanoma, 98%; in the assay with M14 melanoma, 90.1%.
